Drawing on PubChem BioAssay (Tox21), this text covers Potency and activity change, negative = inhibition for 33 compounds.

Molecules are shown by their SMILES. Several values for one entry are separate records, joined by “and”; a condition that tells them apart may be missing. Equal values may be shown once. Results filed as inconclusive are left out. A number with no mark means an inactive call. Activity calls are given as the source filed them. The call rests on the fitted dose curve; in most records, active means well fitted curve in the direction sought with a large enough effect in the repeat runs; inconclusive means weak or mixed curves; inactive means no such curve, though single readings can be large; an effect the other way counts as inactive or inconclusive.

The target of assay [1] is Cytochrome P450 2C19 (Homo sapiens) (UniProt P33261). Description: Cytochrome P450 Family 2 Subfamily C Member 19 (CYP2C19) small molecule antagonists: luciferase reporter qHTS assay (AID 1671197). Further: nearly all actives have a fitted effect of over 65% in size. Further: potency means the concentration at half of the fitted maximal effect. The note with it: P450-Glo CYP2C19 enzyme, luciferin luminescence, 1 h; series mostly up to 115 µM. The essentials:
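Compounds were tested on CYP2C19 activity via proluciferin conversion to luciferin. The 37C, 1 h reaction followed NADPH addition; detection reagent stopped it.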
For orientation: A reporter such as luciferase makes a cellular process visible.

Assay [2] addresses Cytochrome P450 1A2 (Homo sapiens) (UniProt P05177). The assay can be described thus: Cytochrome P450 Family 1 Subfamily A Member 2 (CYP1A2) small molecule antagonists: luciferase reporter qHTS assay (AID 1671199). Further: nearly all actives have a fitted effect of over 50% in size. Further: potency means the concentration at half of the fitted maximal effect. The conditions noted are these: P450-Glo CYP1A2 enzyme, luciferin luminescence, 1 h; series mostly up to 115 µM. The essentials:
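Signal from luciferin formed by CYP1A2 from a proluciferin substrate is read as luminescence, expressed in relative luminescence units. Compounds sit with enzyme 10 min, NADPH-driven reaction runs 1 h, all at room temperature.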

Assay [3] deals with Cytochrome P450 2C9 (Homo sapiens) (UniProt P11712). The assay can be described thus: Cytochrome P450 Family 2 Subfamily C Member 9 (CYP2C9) small molecule antagonists: luciferase reporter qHTS assay (AID 1671198). Further: nearly all actives have a fitted effect of over 50% in size. Further: potency means the concentration at half of the fitted maximal effect. The note with it: P450-Glo CYP2C9 enzyme assay, luciferin luminescence; series mostly up to 115 µM. The essentials:
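P450-Glo proluciferin substrate with CYP2C9 enzyme; 10 min RT preincubation, then NADPH regeneration 1 h at 37C; luciferin detection reagent 20 min RT, luminescence in relative luminescence units.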

Assay [4] deals with Voltage-gated inwardly rectifying potassium channel KCNH2 (Homo sapiens) (UniProt Q12809). Description: Human Ether-a-go-go-Related Gene (hERG) channel small molecule antagonists: fluorescence cell-based qHTS assay (AID 1671200).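 Further: hERG-expressing U2OS cells given a thallium stimulus after FluxOR II dye loading; nearly all actives have a fitted effect of over 50% in size.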 The conditions noted are these: hERG-U2OS cells, FluxOR thallium flux fluorescence; series mostly up to 76.8 µM. The essentials:
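U2OS cells expressing the channel were plated at 1000 cells/well, incubated overnight at 37 C, then loaded with FluxOR II thallium-sensitive dye for 1 h at room temperature in the dark, with a further 10 min at room temperature before stimulation.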
(In general: The hERG channel carries a current that helps repolarise heart muscle cells.)

The target of assay [5] is Cytochrome P450 3A4 (Homo sapiens) (UniProt P08684). Description: Cytochrome P450 Family 3 Subfamily A Member 4 (CYP3A4) small molecule antagonists: luciferase reporter qHTS assay (AID 1671201). Further: nearly all actives have a fitted effect of over 50% in size. Further: potency means the concentration at half of the fitted maximal effect. The conditions noted are these: P450-Glo CYP3A4 enzyme, luciferin luminescence, 1 h; series mostly up to 115 µM. The essentials:
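P450-Glo CYP3A4 system with proluciferin substrate; compounds preincubated 10 min RT with enzyme-substrate mix, then NADPH regeneration added for 1 h RT. Detection reagent 20 min, luminescence read as relative luminescence units.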
On the % scale 0 is the no-effect control and ±100 the full control effect.

Sequence of Cytochrome P450 2C9 (Homo sapiens) (P11712 whole entry, looked up): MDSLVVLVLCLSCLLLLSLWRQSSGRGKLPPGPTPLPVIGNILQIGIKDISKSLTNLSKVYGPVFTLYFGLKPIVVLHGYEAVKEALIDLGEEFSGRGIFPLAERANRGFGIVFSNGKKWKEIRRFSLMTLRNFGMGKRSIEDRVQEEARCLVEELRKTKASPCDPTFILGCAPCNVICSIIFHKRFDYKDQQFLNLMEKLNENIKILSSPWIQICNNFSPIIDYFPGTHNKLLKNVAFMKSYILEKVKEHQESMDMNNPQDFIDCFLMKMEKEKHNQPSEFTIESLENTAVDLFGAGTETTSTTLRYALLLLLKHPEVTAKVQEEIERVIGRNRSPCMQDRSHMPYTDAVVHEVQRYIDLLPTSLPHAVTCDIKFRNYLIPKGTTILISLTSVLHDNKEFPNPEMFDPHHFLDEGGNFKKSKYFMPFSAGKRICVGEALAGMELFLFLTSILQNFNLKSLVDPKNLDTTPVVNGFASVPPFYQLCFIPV
Sequence of Cytochrome P450 1A2 (Homo sapiens) (P05177 whole entry, looked up): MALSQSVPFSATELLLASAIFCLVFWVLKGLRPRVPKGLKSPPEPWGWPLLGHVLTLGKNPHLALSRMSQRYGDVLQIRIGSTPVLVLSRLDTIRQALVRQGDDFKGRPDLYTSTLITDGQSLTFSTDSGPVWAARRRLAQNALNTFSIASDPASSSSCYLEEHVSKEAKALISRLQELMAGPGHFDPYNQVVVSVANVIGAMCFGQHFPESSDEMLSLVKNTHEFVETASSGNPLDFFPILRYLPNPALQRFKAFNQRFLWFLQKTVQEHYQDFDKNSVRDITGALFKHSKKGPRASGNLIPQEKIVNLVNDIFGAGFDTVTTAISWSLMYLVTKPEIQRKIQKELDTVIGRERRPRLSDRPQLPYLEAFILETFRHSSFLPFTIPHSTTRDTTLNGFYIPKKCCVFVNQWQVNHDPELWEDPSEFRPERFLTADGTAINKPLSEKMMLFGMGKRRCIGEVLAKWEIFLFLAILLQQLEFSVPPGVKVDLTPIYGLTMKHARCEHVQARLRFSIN
Sequence of Cytochrome P450 3A4 (Homo sapiens) (P08684 whole entry, looked up): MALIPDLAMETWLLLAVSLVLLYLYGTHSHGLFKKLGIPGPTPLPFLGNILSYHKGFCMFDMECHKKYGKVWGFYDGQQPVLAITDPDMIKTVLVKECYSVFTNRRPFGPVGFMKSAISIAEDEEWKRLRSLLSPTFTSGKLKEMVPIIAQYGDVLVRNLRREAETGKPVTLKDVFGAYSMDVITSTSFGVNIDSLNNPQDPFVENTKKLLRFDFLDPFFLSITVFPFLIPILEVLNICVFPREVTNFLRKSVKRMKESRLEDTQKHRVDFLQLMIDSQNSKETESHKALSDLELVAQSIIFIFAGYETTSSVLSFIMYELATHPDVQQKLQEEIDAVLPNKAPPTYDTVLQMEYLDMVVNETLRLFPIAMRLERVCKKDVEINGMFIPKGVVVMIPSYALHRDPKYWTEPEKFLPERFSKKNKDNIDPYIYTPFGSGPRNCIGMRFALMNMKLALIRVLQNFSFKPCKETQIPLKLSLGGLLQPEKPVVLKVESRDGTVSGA
Sequence of Cytochrome P450 2C19 (Homo sapiens) (P33261 whole entry, looked up): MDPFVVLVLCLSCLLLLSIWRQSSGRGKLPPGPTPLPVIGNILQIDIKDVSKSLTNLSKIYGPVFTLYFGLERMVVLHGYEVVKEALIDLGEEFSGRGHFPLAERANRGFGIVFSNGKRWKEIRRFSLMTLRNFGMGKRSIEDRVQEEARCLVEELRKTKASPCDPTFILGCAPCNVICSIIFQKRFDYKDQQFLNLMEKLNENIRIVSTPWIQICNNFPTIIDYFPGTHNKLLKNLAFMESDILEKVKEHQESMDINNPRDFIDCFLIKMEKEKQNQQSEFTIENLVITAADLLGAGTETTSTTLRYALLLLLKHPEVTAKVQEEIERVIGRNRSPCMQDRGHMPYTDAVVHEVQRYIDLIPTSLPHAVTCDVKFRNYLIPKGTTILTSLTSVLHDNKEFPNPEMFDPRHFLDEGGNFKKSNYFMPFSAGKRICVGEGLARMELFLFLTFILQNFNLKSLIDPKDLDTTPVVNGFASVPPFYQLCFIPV
Sequence of Voltage-gated inwardly rectifying potassium channel KCNH2 (Homo sapiens) (Q12809 whole entry, looked up): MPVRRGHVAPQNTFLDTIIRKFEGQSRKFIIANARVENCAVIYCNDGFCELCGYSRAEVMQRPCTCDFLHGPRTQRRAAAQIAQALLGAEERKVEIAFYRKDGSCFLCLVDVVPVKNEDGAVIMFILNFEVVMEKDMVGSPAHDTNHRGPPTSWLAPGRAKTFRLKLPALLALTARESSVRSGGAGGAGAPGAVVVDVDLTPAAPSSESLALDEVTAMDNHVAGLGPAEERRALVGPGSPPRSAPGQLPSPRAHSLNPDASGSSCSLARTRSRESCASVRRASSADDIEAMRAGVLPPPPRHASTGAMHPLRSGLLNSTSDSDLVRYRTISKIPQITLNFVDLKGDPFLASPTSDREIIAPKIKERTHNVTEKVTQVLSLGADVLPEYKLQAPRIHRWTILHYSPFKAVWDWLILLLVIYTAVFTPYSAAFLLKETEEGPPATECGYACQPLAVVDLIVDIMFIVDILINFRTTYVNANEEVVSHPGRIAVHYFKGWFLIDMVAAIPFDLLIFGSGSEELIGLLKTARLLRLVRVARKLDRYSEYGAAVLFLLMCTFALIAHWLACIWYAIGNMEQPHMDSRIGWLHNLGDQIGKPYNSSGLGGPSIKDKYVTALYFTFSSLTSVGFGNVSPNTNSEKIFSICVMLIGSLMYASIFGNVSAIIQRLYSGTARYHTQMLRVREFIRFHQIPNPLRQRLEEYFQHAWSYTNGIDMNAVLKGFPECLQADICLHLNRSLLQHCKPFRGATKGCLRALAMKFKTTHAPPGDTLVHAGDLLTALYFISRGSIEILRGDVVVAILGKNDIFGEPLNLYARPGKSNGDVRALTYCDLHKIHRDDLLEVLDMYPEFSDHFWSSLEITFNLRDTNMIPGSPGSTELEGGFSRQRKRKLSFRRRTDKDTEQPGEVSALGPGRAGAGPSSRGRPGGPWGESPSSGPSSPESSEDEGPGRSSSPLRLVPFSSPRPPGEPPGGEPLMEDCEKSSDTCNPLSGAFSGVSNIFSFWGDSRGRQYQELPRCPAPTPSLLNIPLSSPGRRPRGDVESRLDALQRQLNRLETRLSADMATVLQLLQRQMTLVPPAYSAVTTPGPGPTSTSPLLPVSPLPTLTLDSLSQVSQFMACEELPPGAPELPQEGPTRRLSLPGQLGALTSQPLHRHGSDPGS

As for `CN1CCN(C2=Nc3ccccc3Sc3ccc(Cl)cc32)CC1`, the Potency in assay [1] was 21.9 µM (active). Further, in assay [2], the Potency result is “inactive”.

On to `CCN(CC)CCOc1ccc2c(c1)C(=O)c1cc(OCCN(CC)CC)ccc1-2`, for which the Potency result in assay [1], in assay [3], in assay [4] and in assay [5] was “inactive” in each case.

On to `NCCCN(CCO)CCO`, for which the Potency entry in assay [1], in assay [3], in assay [4] and in assay [5] was “inactive” throughout.

Consider `C[Si](C)O[Si](C)(C)O[Si](C)(C)O[Si](C)C`, for which the Potency result in assay [1], in assay [2] and in assay [4] was “inactive” in each case.

With `CC(=O)O[C@@H]1C(=O)O[C@@H]2[C@H]1OC(=O)[C@@H]2OC(C)=O`, the Potency result in assay [1], in assay [3], in assay [4] and in assay [5] was “inactive” each time.

`Cc1cccc(OCCOc2cccc(C)c2)c1`: the Potency in assay [1] is 3.77 µM (active); in assay [2], 8.45 µM (active). In addition, the Potency result in assay [4] is “inactive”.

Regarding `Cc1cc(NC(=O)C(=O)O)cc(C)c1Oc1ccc(O)c2c1CCC2`, the Potency in assay [1] was 25.2 µM (active); in assay [3], 35.6 µM (active). For the same compound, the Potency entry in assay [5] was “inactive”.

In the case of `CC(C)c1cccc(C(C)C)c1NC(=O)NS(=O)(=O)c1cc(C(C)(C)O)co1`, the results for the Potency in assay [1] and in assay [3] were 11.2 µM (active) and 35.6 µM (active), respectively. The Potency entry in assay [4] and in assay [5] was “inactive” throughout.

As for `CCCCCCCCCC(=O)OCC`, the Potency in assay [1] was 56.4 µM (active). Moreover, the Potency entry in assay [3], in assay [4] and in assay [5] was “inactive” in each case.

In the case of `Oc1ccc(Cc2ccccc2)cc1`, the Potency was 20.8 µM (active) in assay [1] and 65.7 µM (active) in assay [3]. Also, the Potency result in assay [4] and in assay [5] was “inactive” in each case.

Turning to `O=C(/C=C/c1ccc(O)c(O)c1)O[C@@H]1C[C@](O)(C(=O)O)C[C@@H](O)[C@H]1O`, the Potency in assay [1] was 80.9 µM (active). The Potency result in assay [3] and in assay [5] was “inactive” throughout.

With `CC(C)(C)c1ccc(OCC2CO2)cc1` (configuration not stated), the figures for the Potency in assay [1] and in assay [3] were 64.6 µM (active) and 72.4 µM (active), respectively. Moreover, the Potency entry in assay [4] and in assay [5] was “inactive” in each case.

`CC(C)(C)c1ccc(S)cc1`: the results for the Potency in assay [1] and in assay [3] were 50.2 µM (active) and 31.7 µM (active), respectively. Also, in assay [5], the Potency entry is “inactive”.

For the compound `O=C(O)Cc1sc(-c2ccccc2)nc1-c1ccc(Cl)cc1`, the Potency entry in assay [1], in assay [4] and in assay [5] was “inactive” throughout. The Potency in assay [3] is 4.9 µM (active).

Regarding `CC[C@]12CCCN3CCc4c(n(c5ccccc45)C(=O)C1)[C@@H]32`, the Potency in assay [1] was 4.9 µM (active). In addition, the Potency result in assay [2] was “inactive”.

For the compound `O=C(O)c1cn(C2CC2)c2cc(Cl)c(F)cc2c1=O`, the Potency entry in assay [1], in assay [3], in assay [4] and in assay [5] was “inactive” each time.

Take `CCCCCCCCC(CO)CCCCCC` (configuration not stated): the values for the Potency in assay [1] and in assay [3] were 31.7 µM (active) and 25.2 µM (active), respectively. In addition, in assay [5], the Potency result is “inactive”.

In the case of `CCCCCCCCCCCCCCCBr`, the Potency result in assay [1], in assay [3], in assay [4] and in assay [5] was “inactive” throughout.

For the compound `COCCCCCCCCOCCC[Si](C)(O[Si](C)(C)C)O[Si](C)(C)C`, the Potency in assay [1] was 56.4 µM (active); in assay [3], 35.6 µM (active); in assay [5], 3.56 µM (active).

Turning to `CC(C)CCCC(C)CCO` (configuration not stated), the Potency result in assay [1], in assay [2], in assay [4] and in assay [5] was “inactive” throughout.

As for `CC(C(=O)O)c1ccc(-c2ccccc2)c(F)c1` (configuration not stated), the Potency entry in assay [1] and in assay [5] was “inactive” each time. In assay [3], the Potency is 25.2 µM (active).

As for `CC1(C)CCC(C)(C)c2cc(NC(=O)c3ccc(C(=O)O)cc3)ccc21`, the Potency entry in assay [1], in assay [2] and in assay [4] was “inactive” each time.

Regarding `N#CCc1cccc(C(F)(F)F)c1`, the Potency result in assay [1], in assay [3], in assay [4] and in assay [5] was “inactive” throughout.

In the case of `C1CCC2OC2C1` (configuration not stated), the Potency result in assay [1], in assay [3], in assay [4] and in assay [5] was “inactive” throughout.

With `O=C(C(=O)c1ccc(Br)cc1)c1ccc(Br)cc1`, the Potency in assay [1] was 0.352 µM (active). The activity change, negative = inhibition is -0.879% [at 23.6 µM] in assay [3] and 4.73% [at 23.6 µM] in assay [5].

For the compound `CN1CCN(C2=Nc3cc(Cl)ccc3Nc3ccccc32)CC1`, the Potency result in assay [1] and in assay [2] was “inactive” throughout.

On to `CC(=O)OCCc1ccccc1`, for which the Potency result in assay [1], in assay [2], in assay [4] and in assay [5] was “inactive” each time.

Take `COC(Cc1ccccc1)OC`: the Potency entry in assay [1], in assay [2] and in assay [5] was “inactive” in each case.

`Cn1sccc1=O`: the Potency in assay [3] is 31.7 µM (active) and 35.6 µM (active); in assay [2] it was 35.6 µM (active) and 31.7 µM (active). The Potency result in assay [4] and in assay [5] was “inactive” in each case.

On to `Oc1ccc(C(O)CNCCCCCCNCC(O)c2ccc(O)c(O)c2)cc1O` (configuration not stated), for which the Potency result in assay [1], in assay [4] and in assay [5] was “inactive” each time.

For `O=C(Cl)c1c(Cl)cccc1Cl`, the Potency in assay [1] is 36 µM (active). The Potency entry in assay [2], in assay [4] and in assay [5] was “inactive” in each case.

For `Nc1nc(CC(=O)O)cs1`, the Potency entry in assay [3] and in assay [2] was “inactive” throughout.

As to `CC(=O)[C@@]1(O)CC[C@H]2[C@@H]3C[C@H](C)C4=CC(=O)CC[C@]4(C)[C@H]3CC[C@@]21C`, the Potency in assay [1] is 1.95 µM (active). Moreover, the Potency entry in assay [2], in assay [4] and in assay [5] was “inactive” in each case.
